Test results: the supplement of paper PMC6555819

Experiments:
Assay in all cases: PBM binding z-score (relative to random genomic background probes); higher = stronger binding; sequences stand for … in GC…GCGATTGACAGCGTAGAATGAAGG
[1] = tested on: FXR:RXRa (NR concentration 270 nM, RXRa partner concentration 90 nM)
Summary of the method: (§1)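 Scanned fluorescence from custom Agilent 4×180K protein-binding microarrays was regression-normalized. Binding z-scores use random background probes as reference. Ligand-free nuclear receptor dimers were incubated on the arrays for 1 h and detected with antibodies against each partner (one per run).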

[2] = tested on: LXRa:RXRa (NR concentration 270 nM, RXRa partner concentration 90 nM)
Summary of the method: as §1

[3] = tested on: LXRa homodimer (NR concentration 270 nM)
Summary of the method: as §1

[4] = tested on: LXRb:RXRa (NR concentration 270 nM, RXRa partner concentration 90 nM)
Summary of the method: as §1

[5] = tested on: LXRb homodimer (NR concentration 270 nM)
Summary of the method: as §1

[6] = tested on: PPARa:RXRa (NR concentration 270 nM, RXRa partner concentration 90 nM)
Summary of the method: as §1

[7] = tested on: PPARg:RXRa (NR concentration 180 nM, RXRa partner concentration 90 nM)
Summary of the method: as §1

[8] = tested on: PPARg:RXRa 270nM:90nM, anti-RXR (NR concentration 270 nM, RXRa partner concentration 90 nM)
Summary of the method: as §1

[9] = tested on: PPARg:RXRa 30nM:10nM, anti-RXR (NR concentration 30 nM, RXRa partner concentration 10 nM)
Summary of the method: as §1

[10] = tested on: PPARg:RXRa 90nM:30nM, anti-RXR (NR concentration 90 nM, RXRa partner concentration 30 nM)
Summary of the method: as §1

[11] = tested on: PPARg:RXRa DBDmut IVT, anti-RXR (DBD mutation: RXRa K156A/R161A, NR concentration 270 nM, RXRa partner concentration 90 nM)
Summary of the method: as §1

[12] = tested on: PPARg:RXRa IVT, anti-PPARg (NR concentration 270 nM, RXRa partner concentration 90 nM)
Summary of the method: as §1

[13] = tested on: PPARg DBDmut:RXRa IVT, anti-PPARg (DBD mutation: PPARg1 K132A/R137A, NR concentration 270 nM, RXRa partner concentration 90 nM)
Summary of the method: as §1

[14] = tested on: PPARg DBDmut IVT, anti-PPARg (DBD mutation: PPARg1 K132A/R137A, NR concentration 270 nM)
Summary of the method: as §1

[15] = tested on: PPARg homodimer (NR concentration 180 nM)
Summary of the method: as §1

[16] = tested on: PXR:RXRa (NR concentration 270 nM, RXRa partner concentration 90 nM)
Summary of the method: as §1

[17] = tested on: PXR homodimer (NR concentration 270 nM)
Summary of the method: as §1

[18] = tested on: RARa:RXR (NR concentration 270 nM, RXRa partner concentration 90 nM)
Summary of the method: as §1

[19] = tested on: RARa homodimer (NR concentration 270 nM)
Summary of the method: as §1

[20] = tested on: RARb:RXRa (NR concentration 270 nM, RXRa partner concentration 90 nM)
Summary of the method: as §1

Sequence	PBM binding z-score [1]	PBM binding z-score [2]	PBM binding z-score [3]	PBM binding z-score [4]	PBM binding z-score [5]	PBM binding z-score [6]	PBM binding z-score [7]	PBM binding z-score [8]	PBM binding z-score [9]	PBM binding z-score [10]	PBM binding z-score [11]	PBM binding z-score [12]	PBM binding z-score [13]	PBM binding z-score [14]	PBM binding z-score [15]	PBM binding z-score [16]	PBM binding z-score [17]	PBM binding z-score [18]	PBM binding z-score [19]	PBM binding z-score [20]
TCATATAGGTAAATGTGAAAGTCGAACGATATGA	0.203	0.245	-0.116	0.343	-0.015	0.983	1.44	2.01	3.79	2.88	3.33	2.26	1.69	1.36	0.31	0.168	-0.0723	0.602	0.286	0.153
GCAGACAGGTGAAACGCAAGTAACTCAGGGTGGC	-0.454	-0.128	-0.469	-0.359	-0.954	0.613	0.63	-0.0352	-0.456	-0.429	0.725	0.495	-0.728	-0.714	-0.578	-0.359	-0.754	-0.0735	-0.461	0.562
CCTAGCAGGCCAATCTGGGTTACTCAAGGCTTGA	0.0367	-0.0703	-0.681	-0.364	-1.09	1.18	0.194	0.0942	-1.01	-0.507	3.14	3.29	-0.813	-1.24	-0.705	-0.391	-0.895	-0.308	-0.89	0.268
CCTAGTTGGTCAGGAGGTCACACATCGGATATGA	3.47	3.35	2.05	3.2	0.972	4.03	3.29	3.64	1.24	2.91	1.56	3.61	1.34	0.678	3.07	4.1	1.36	4.37	1.58	3.71
GCCACTGGGGCATCAGCAGGTTACCATAACTTAA	-0.242	-0.416	-0.158	0.103	-1.12	1.28	1.72	1.82	0.184	0.914	4.53	4.92	-0.157	-0.59	0.0359	-0.0612	-0.589	0.475	-0.576	0.955
TAGCCTAGGACATGGGCCAGTATACCACGCGAAC	-0.615	-0.64	-0.616	-0.618	-0.673	-0.454	0.715	-0.284	-0.595	-0.49	-1.18	-0.594	-0.263	-0.978	-0.814	-0.387	-0.477	-0.815	-0.515	0.0238
CTAGAAAGGTCGTGCTCAGGTGAGTATACCAAAC	4.5	3.64	0.405	3.02	0.336	4.78	2.51	3.48	0.919	2.34	0.638	1.62	-0.0853	0.547	1.73	2.82	0.0874	4.02	0.32	3.63
CCGACTGAGGCAAAGGTTACCATACTCAGTACGA	0.7	1.19	-0.159	1.48	-0.611	3.69	6.77	6.76	4.81	6.88	0.849	2.47	-0.356	-0.203	1.16	1.56	0.0581	2.31	0.408	1.78
AATACAGGGTCACTAGGCGAGAGTAGGTACGAAT	6.08	4.92	1.02	3.94	1.26	5.66	7.02	6.14	2.65	4.89	3.92	5.14	1.72	0.921	2.09	3.16	0.858	4.27	1.4	4.29
CAAACTAGGTCAGAACAGGACAGTGAAGGATGAT	1.81	1.26	0.299	0.616	0.235	3.34	5.81	4.56	2.45	3.64	7.14	7.34	4.2	3.64	1.77	1.06	0.211	1.32	1.02	3.24
CCTAGCAGGCCAGGGTCTCTCAAGCATTTCGCTT	-0.78	-0.742	-0.767	-0.956	-1.15	-0.63	-0.954	-0.991	-1.16	-1.4	-0.0358	-0.785	-1.73	-1.57	-0.714	-0.908	-0.933	-0.825	-1.17	-0.0781
CGAACTAAGTCAAGGACAGTGAATCTCCGCACGC	-0.155	-0.206	-0.211	-0.441	-0.793	-0.228	0.372	-0.132	-0.287	-0.694	0.868	0.214	-0.424	-0.249	-0.418	-0.229	-0.329	0.0296	-0.646	0.556
CCAGACAGGTGAGAAGGTGACTCAGCCTCGATTA	0.0148	-0.0121	-0.103	0.201	-0.178	0.868	0.495	0.694	-0.409	0.222	1.19	0.996	0.0696	-0.454	0.821	-0.175	0.603	0.235	0.708	1.02
AAATGTAGGTTAGCTGGGGTCATTCAGACTAGGC	4.53	5.93	3.17	4.82	0.888	5.67	6.42	5.77	3.31	5.16	7.19	7.11	4.54	3.23	3.17	6.55	4.04	6.04	0.836	3.28
